Assay results reported in PubChem BioAssay AID504607 (Sanford-Burnham Center for Chemical Genomics, 2011).
The whole screen tested about 6,200 compounds, of which about 4,800 (77%) were called active. So high a share suggests a set chosen from earlier hits. A selection follows. Values without a mark were called inactive.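 How the source made its calls: active means mean inhibition at 8 µM reaching about 37%, which flags the compound as non-specific (limit read from the data); inactive means the rest.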

assay: luminescence decrease from intact luciferase reporter – cell-based, single concentration, SaOS-2, counter-screen for Mdm2/MdmX interaction inhibitor project, confirmation (AID 504607); details: SaOS-2 full-length luciferase counterscreen, at 8 µM, active compounds read high;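 further: p53-null SaOS-2 cells with luciferase driven by a doxycycline-inducible promoter; compound on cells about two nights before reading with doxycycline added after day one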

Compound	inhibition
CC[C@]1(O)C[C@@H]2CN(CCc3c([nH]c4ccccc34)[C@@](C(=O)OC)(c3cc4c(cc3OC)N(C)[C@H]3[C@@](O)(C(=O)OC)[C@H](OC(C)=O)[C@]5(CC)C=CCN6CC[C@]43[C@@H]65)C2)C1	94.7% (active)
CN(C)c1ccnc2sc3c(=O)n(Cc4ccccc4)cnc3c12	15.1%
Cc1cccc(N(C)C(=O)c2cc3c(=O)[nH]c4ccc(C)cc4c3s2)c1	43.4% (active)
COc1ccccc1N1CCN(C(=O)c2cc(=O)c3cc(C)cc(C)c3o2)CC1	101% (active)
CCCCNC(=O)C(C)N(CCN(C)C)C(=O)CCCCCN1C(=O)NC(c2ccc(Cl)cc2)C(C(=O)OCc2ccccc2)=C1C (configuration not stated)	27.8%
O=C(CCCN1C(=O)/C(=C\c2ccccc2)SC1=S)Nc1ccccc1O	30.3%
CCCCCCCCn1c2c(c(=N)c3c1CCC3)CCCC2	22%
O=S(=O)([N-]c1nc2ccccc2nc1-[n+]1ccc(Cc2ccccc2)cc1)c1ccc(Br)s1	56.5% (active)
Cc1ccccc1C(CC(=O)c1cccs1)C(C#N)C#N (configuration not stated)	45.1% (active)
Cc1nnc(N/N=C/c2ccccn2)[nH]c1=O	20.6%
Cc1ccccc1OCCOc1ccc([N+](=O)[O-])cc1/C=N/n1cnnc1	89% (active)
Cc1ccc(C)c(N2CCN(C(=O)CCCCCn3c(=S)[nH]c4ccc(N5CCOCC5)cc4c3=O)CC2)c1	60.1% (active)
COc1c(C)c2c(c(O)c1C/C=C(\C)CCC(=O)O)C(=O)OC2	22.9%
CC(=O)Oc1c(C(=O)c2nnc(C)o2)c(=O)n(Cc2ccccc2)c2ccccc12	36.5% (active)
COc1ccc(C(=O)O/N=C(\N)Cc2ccc(Cl)cc2Cl)cc1OC	47.8% (active)
Cc1ccc2[nH]c(=O)c(CN(CCCN(C)C)C(=O)Nc3cccc(Cl)c3)cc2c1	66.6% (active)
CCNC(=O)c1c(O)c2cccc3c2n(c1=O)CC3	22.6%
O=C(CCCN1C(=O)/C(=C/c2ccccc2)SC1=S)Nc1ccc(O)cc1	51.8% (active)
COc1cccc(/C=N/Nc2cc(C)nc(-c3ccccc3O)n2)c1O	55.6% (active)
C[C@@H]1C[C@@H]2O[C@H]2/C=C\C=C\C(=O)Cc2c(Cl)c(O)cc(O)c2C(=O)O1	33.8%
Cn1c(C(=O)NCCCN2CCN(c3cccc(Cl)c3)CC2)cc2c(=O)n(C)c3ccccc3c21	61.5% (active)
C[C@@H](NC(=O)OC(C)(C)C)c1nnc(S(=O)(=O)Cc2ccccc2)o1	24.9%

Compound	inhibition
CCN1/C(=C\c2ccc3ccccc3[n+]2CC)Sc2cc(C)ccc21	25%
CSc1nnc(NC(=O)c2nc(S(=O)(=O)Cc3ccc(C)cc3)ncc2Cl)s1	49.9% (active)
CN(c1ccc2nc3ccccc3c(=O)n2n1)C1CCCCC1	27.7%
Cc1ccc(-c2cn3cc(C)ccc3n2)cc1	29%
C=CCn1c(C)cc(C2=NNC(=NCC)SC2)c1C	24.4%
CC(=O)N1CCc2c(sc(NC(=O)CCS(=O)(=O)c3ccccc3)c2C#N)C1	57.3% (active)
O=C(Cn1nnc(-c2ccccc2)n1)N/N=C/c1ccc(-c2ccc(Cl)cc2)o1	106% (active)
COc1ccc2cc1Oc1ccc(cc1)C[C@H]1c3cc(c(OC)cc3CCN1C)Oc1c(O)c(OC)cc3c1[C@H](C2)N(C)CC3	51.1% (active)
Cc1cccc(Nc2ccccc2C(=O)NCc2ccco2)c1C	39.6% (active)
CCNS(=O)(=O)c1ccc(NC(=O)Nc2cccc(C(F)(F)F)c2)cc1	53.4% (active)
COc1ccc(CN(C)C(=O)c2cc(-c3ccc(C)cc3C)nc3ccccc23)c(OC)c1OC	62.1% (active)
OCCNc1nc(Nc2ccc(Cl)c(Cl)c2)nc2ccccc12	24.3%
COc1cccc(CNC(=O)c2nnn(CC(=O)Nc3cc(Cl)ccc3C)c2N)c1	47.8% (active)
Cc1ccc(-c2csc(NC3OC(=O)c4ccccc43)n2)cc1 (configuration not stated)	23.7%
O=C(c1[nH]ncc1-c1ccc(Cl)cc1)C1CO1 (configuration not stated)	45.8% (active)
Cn1cc([N+](=O)[O-])c(C(=O)Nc2cnn(Cc3ccc(F)cc3)c2)n1	74.9% (active)
COc1ccc(-c2cc(C(=O)N(C)Cc3ccc(OC)c(OC)c3OC)c3ccccc3n2)cc1OC	97.7% (active)
CCc1ccc(CNC(=O)C2CCN(c3nnc(C)c4c(C)n(-c5ccc(C)cc5)nc34)CC2)cc1	23.7%
CN(NC(=O)c1ccccc1)c1nc2ccccc2nc1C(F)(F)F	68.8% (active)
O=C(Nc1ccc2ccccc2c1)Nc1ccc2snnc2c1	44.4% (active)
O=C(Nc1ccc(C(=O)N2CCOCC2)cc1)Nc1cccc(C(F)(F)F)c1	49.8% (active)
Brc1ccc2ncnc(NCc3cccnc3)c2c1	26.8%

Compound	inhibition
NS(=O)(=O)c1ccc(N=Nc2c(O)[nH]c3ccc(Br)cc23)cc1	86.5% (active)
COc1ccc(-c2n[nH]c(C)c2-c2ccc(OC)c(OC)c2)c(O)c1	53.7% (active)
CCN1C(=O)c2cccc3c(S(=O)(=O)Nc4ccccc4O)ccc1c23	76.6% (active)
CC[C@]1(C(=O)OC)[C@H]2C(=O)N(Cc3ccccc3)C(=O)[C@H]2[C@H]2CN=C(SCc3ccccc3)N21	35.8%
O=C(CCCN1C(=O)/C(=C\c2ccco2)SC1=S)Nc1cccc2ccccc12	28.5%
Cc1ccc(CS(=O)(=O)c2ncc(Cl)c(C(=O)Nc3nnc(C)s3)n2)cc1	50.9% (active)
Cc1cccc(-c2oc3ccc(-c4ccc5c(c4)OCO5)cc3c2C#Cc2cncn2C)c1	80.9% (active)
O=[N+]([O-])/C=C/c1ccc2c(ccn2Cc2ccccc2)c1	49% (active)
Cc1[nH]c(C)c(S(=O)(=O)N2CCN(c3cccc(C(F)(F)F)c3)CC2)c1C(=O)N1CCCCC1	54.6% (active)
O=C(/C=C/Sc1ncn[nH]1)c1ccc(Cl)cc1	51% (active)
COCCCNc1nc2c(-c3cccc(C)c3)nnn2c2ccc(Cl)cc12	54.2% (active)
Oc1c(CN2CCCC2)cc(COCc2ccccc2)c2cccnc12	32.2%
COc1ccc(OC)c(Nc2nc(-c3ccc(O)c(O)c3)cs2)c1	79.9% (active)
Cc1c(/C=N\NC(=O)c2cc3ccccc3o2)c2ccccc2n1C	61.8% (active)
CCOc1cc(/C=C/c2nc3ccccc3c(=O)[nH]2)cc(Br)c1OC	57.5% (active)
Cc1ccccc1NC(=O)CSc1nc2ccc(Nc3nc(N4CCOCC4)nc(N4CCOCC4)n3)cc2s1	81.4% (active)
CCc1ccc(N(CC)c2ncnc3nc[nH]c23)cc1	41.2% (active)
CSc1nc(-c2ccccc2)nc(C(Cl)Cl)n1	49.7% (active)
CN1CCN(CCCNC(=O)c2ccc(/C=C3\Oc4ccccc4N(Cc4ccc(Cl)cc4)C3=O)cc2)CC1	62.6% (active)
CNC[C@H](CC1CCCCC1)NC[C@H](NCCC1CCCC1)[C@H](C)O	30.2%
Cc1nc2ccccc2nc1N/N=C/c1ccc(O)cc1O	46.2% (active)
O=C(CSc1nc2ccccc2c(=O)[nH]1)Nc1nc(-c2ccc(Br)cc2)cs1	47.8% (active)

Compound	inhibition
CCc1ccc2c(c1)C1(NN=C(c3ccccc3)S1)C(=O)N2 (configuration not stated)	40.3% (active)
Cc1cccc2sc(N(CCCN(C)C)C(=O)CCS(=O)(=O)c3ccccc3)nc12	14.4%
COc1cccc2sc(NNC(=O)c3nc4ccccc4s3)nc12	68.2% (active)
Cc1c(Cl)c([N+](=O)[O-])nn1Cc1ccc(C(=O)N/N=C\c2cc(Cl)ccc2O)o1	32.4%
CCCC(O)(CCC)C(=O)NN(C(=O)CCl)c1cccc(C)c1	23.7%
COc1cccc(/C=N/NC(=O)c2[nH]nc3c2CCc2ccccc2-3)c1O	27%
CCc1nc(C)cn1S(=O)(=O)c1cc([N+](=O)[O-])ccc1Cl	103% (active)
Cc1cccc(-n2c(C)cc(/C=N\NC(=O)c3cccs3)c2C)c1	178% (active)
COc1cc2c(cc1OC)C(C)N(S(=O)(=O)c1cnc(Cl)c(Cl)c1)CC2 (configuration not stated)	45.3% (active)
CCOC(=O)/C=C/C(=O)OCC(=O)NC(c1ccccc1)c1ccccc1	56.8% (active)
Cc1cccc(-n2ncc(Cl)c(Cl)c2=O)c1	0.23%
COc1ccccc1C1C2=C(COC2=O)Nc2cc3c(cc21)OCO3 (configuration not stated)	90.3% (active)
CC[n+]1cc(C)ccc1/C=C/c1ccc(N(C)C)cc1	37.8% (active)
CN(C)CCCn1c(=O)n(Cc2ccccc2)c(=O)c2c3c(sc21)CCCCC3	70% (active)
CCOc1cc(N2CCOCC2)c(OCC)cc1NC(=O)COc1cccc2cccnc12	39.6% (active)
COc1cccc2sc(N(CCCN(C)C)C(=O)CCS(=O)(=O)c3ccccc3)nc12	21.2%
O=C(NC(=O)c1ccccc1N1CCCCC1)Nc1ccc(Br)cc1	86.3% (active)
COc1ccc(-c2ccc(Nc3ccc(S(=O)(=O)N4CCCC4)cc3)nn2)cc1OC	77.8% (active)
COc1ccc(C(CCN(Cc2ccc(OC)c(OC)c2)C(=O)CCl)c2ccccc2)cc1 (configuration not stated)	58.4% (active)
CCOc1ccc(-c2cc(C(=O)N/N=C/c3ccc(O)cc3)c3ccccc3n2)cc1	48.3% (active)
COc1ccc(-c2cc(C(F)(F)F)nc(S(C)(=O)=O)n2)cc1OC	24.3%
